Source: the supplement of paper PMC10849652
The full data set covers some 7,900 targets. This sample favours those with a hit. About 0.6% of all pairs of compound and target were hits. Unmarked numbers belong to inactive results.

Columns and labels:
Experiment in all cases: log2 fold change, soluble protein after heating vs DMSO (PISA); higher = thermal stabilisation; K562 cells, 10 uM, 30 min; active = over 0.2 and 3.5 SD of the protein, either way, in both replicates (recomputed)
[1] = biological target: ZC3H8 (UniProt Q8N5P1)
Sequence of ZC3H8 (Q8N5P1 whole entry, looked up): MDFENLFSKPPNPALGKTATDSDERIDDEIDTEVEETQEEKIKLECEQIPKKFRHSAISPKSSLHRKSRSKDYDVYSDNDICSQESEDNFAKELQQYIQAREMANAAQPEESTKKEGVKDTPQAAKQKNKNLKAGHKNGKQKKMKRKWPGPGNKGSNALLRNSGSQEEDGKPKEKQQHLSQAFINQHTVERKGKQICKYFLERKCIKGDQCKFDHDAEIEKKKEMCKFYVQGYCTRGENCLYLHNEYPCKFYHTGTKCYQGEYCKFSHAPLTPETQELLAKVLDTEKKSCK
Procedure, shortened: (§1)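 K562 cells (2×10^6 cells/mL) were treated with 10 μM compound for 30 min, and aliquots were heated for 3 min over 48°C-58°C. Pooled aliquots were extracted in PBS with 0.5% NP-40 at 4°C, and the supernatant after 21,000xg for 90 min was measured by TMTpro 16plex LC-MS/MS with channel sums equalised. Reported thermal stability, relative to control samples and from duplicates, is a log2 fold change.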

[2] = biological target: ZC3HC1 (UniProt Q86WB0)
Sequence of ZC3HC1 (Q86WB0 whole entry, looked up): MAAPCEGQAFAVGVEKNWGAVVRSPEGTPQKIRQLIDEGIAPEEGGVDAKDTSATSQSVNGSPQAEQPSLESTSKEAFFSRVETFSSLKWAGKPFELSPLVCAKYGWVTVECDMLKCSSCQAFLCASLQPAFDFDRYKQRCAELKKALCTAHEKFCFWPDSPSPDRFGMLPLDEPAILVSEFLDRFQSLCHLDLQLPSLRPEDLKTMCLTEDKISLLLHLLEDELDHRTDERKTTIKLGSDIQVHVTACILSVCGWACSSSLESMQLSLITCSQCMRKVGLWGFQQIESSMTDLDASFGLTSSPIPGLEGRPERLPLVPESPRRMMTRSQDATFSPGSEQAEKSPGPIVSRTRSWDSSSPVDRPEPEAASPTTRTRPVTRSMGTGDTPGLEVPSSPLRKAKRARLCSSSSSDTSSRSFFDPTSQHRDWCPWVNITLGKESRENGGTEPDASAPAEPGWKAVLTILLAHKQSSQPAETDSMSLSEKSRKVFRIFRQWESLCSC
Procedure, shortened: as §1

[3] = biological target: ZCCHC9 (UniProt Q8N567)
Sequence of ZCCHC9 (Q8N567 whole entry, looked up): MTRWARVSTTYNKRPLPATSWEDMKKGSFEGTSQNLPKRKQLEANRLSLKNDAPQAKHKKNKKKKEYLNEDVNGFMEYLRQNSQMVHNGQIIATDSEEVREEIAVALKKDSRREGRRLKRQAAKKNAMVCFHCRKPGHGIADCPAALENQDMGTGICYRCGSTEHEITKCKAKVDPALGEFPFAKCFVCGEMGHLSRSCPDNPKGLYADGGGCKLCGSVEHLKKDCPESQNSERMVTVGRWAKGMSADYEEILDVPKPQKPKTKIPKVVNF
Procedure, shortened: as §1

[4] = biological target: ZDHHC17 (UniProt Q8IUH5)
Sequence of ZDHHC17 (Q8IUH5 whole entry, looked up): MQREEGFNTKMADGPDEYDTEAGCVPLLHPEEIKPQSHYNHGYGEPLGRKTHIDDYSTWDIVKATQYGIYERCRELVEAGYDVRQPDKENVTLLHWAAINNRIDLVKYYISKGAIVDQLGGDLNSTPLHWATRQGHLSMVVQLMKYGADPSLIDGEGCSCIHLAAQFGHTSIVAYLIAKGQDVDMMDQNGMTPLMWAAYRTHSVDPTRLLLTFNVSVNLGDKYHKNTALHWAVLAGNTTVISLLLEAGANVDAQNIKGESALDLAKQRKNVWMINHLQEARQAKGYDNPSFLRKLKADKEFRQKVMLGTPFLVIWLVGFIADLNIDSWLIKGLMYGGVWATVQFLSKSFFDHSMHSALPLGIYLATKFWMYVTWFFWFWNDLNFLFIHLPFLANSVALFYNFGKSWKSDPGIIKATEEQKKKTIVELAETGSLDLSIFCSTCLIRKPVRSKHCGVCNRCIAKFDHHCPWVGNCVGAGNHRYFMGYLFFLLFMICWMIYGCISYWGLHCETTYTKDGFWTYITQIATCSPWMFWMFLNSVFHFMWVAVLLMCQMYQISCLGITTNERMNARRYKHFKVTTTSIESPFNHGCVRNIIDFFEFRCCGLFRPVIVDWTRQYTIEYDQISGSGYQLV
Procedure, shortened: as §1

[5] = biological target: ZDHHC20 (UniProt Q5W0Z9)
Sequence of ZDHHC20 (Q5W0Z9 whole entry, looked up): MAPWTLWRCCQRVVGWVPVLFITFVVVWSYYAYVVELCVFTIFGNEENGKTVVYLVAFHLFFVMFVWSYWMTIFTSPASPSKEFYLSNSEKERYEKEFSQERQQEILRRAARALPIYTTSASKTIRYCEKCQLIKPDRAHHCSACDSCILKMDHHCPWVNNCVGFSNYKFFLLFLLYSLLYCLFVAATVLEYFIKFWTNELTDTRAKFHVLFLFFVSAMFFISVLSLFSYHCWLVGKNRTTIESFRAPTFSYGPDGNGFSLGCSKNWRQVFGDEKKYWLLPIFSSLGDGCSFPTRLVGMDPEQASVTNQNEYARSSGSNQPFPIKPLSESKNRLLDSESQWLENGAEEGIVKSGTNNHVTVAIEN
Procedure, shortened: as §1

[6] = biological target: ZDHHC5 (UniProt Q9C0B5)
Sequence of ZDHHC5 (Q9C0B5 whole entry, looked up): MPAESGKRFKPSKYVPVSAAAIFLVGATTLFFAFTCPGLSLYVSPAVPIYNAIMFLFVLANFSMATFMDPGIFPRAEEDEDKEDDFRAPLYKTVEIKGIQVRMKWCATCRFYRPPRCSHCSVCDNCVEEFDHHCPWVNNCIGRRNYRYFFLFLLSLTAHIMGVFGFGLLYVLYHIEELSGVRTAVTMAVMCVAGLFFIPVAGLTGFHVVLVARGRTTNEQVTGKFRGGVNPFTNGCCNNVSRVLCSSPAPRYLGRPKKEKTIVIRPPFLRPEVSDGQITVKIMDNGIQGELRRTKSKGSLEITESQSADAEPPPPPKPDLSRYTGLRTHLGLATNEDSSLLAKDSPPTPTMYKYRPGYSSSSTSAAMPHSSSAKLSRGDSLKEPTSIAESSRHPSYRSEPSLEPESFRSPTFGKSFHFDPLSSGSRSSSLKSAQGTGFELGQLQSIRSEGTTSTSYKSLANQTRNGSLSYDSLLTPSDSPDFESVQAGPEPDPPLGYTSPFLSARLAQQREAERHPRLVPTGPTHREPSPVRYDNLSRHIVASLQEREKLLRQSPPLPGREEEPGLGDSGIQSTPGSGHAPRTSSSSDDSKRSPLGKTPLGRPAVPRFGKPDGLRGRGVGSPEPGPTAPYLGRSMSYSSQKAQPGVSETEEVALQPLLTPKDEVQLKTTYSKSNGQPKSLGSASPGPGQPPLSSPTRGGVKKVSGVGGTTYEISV
Procedure, shortened: as §1

[7] = biological target: ZDHHC7 isoform 2 (UniProt Q9NXF8)
Sequence of ZDHHC7 isoform 2 (Q9NXF8 whole entry, looked up, canonical isoform): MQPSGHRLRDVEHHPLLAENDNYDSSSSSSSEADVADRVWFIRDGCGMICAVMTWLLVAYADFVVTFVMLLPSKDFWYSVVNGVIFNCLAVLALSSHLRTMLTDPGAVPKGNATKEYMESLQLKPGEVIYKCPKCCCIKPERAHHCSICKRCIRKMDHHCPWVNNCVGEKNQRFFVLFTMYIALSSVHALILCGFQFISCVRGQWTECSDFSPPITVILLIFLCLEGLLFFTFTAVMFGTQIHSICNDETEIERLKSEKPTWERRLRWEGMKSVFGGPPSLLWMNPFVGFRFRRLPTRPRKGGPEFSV
Procedure, shortened: as §1

[8] = biological target: ZDHHC8 isoform 3 (UniProt Q9ULC8)
Procedure, shortened: as §1

[9] = biological target: ZEB2 (UniProt O60315)
Procedure, shortened: as §1

[10] = biological target: ZER1 (UniProt Q7Z7L7)
Procedure, shortened: as §1

[11] = biological target: ZFAND5 (UniProt O76080)
Procedure, shortened: as §1

[12] = biological target: ZFAND6 (UniProt Q6FIF0)
Procedure, shortened: as §1

[13] = biological target: ZFP91 (UniProt Q96JP5)
Procedure, shortened: as §1

[14] = biological target: ZFPL1 (UniProt O95159)
Procedure, shortened: as §1

[15] = biological target: ZMAT2 (UniProt Q96NC0)
Procedure, shortened: as §1

[16] = biological target: ZMYM1 (UniProt Q5SVZ6)
Sequence of ZMYM1 (Q5SVZ6 whole entry, looked up): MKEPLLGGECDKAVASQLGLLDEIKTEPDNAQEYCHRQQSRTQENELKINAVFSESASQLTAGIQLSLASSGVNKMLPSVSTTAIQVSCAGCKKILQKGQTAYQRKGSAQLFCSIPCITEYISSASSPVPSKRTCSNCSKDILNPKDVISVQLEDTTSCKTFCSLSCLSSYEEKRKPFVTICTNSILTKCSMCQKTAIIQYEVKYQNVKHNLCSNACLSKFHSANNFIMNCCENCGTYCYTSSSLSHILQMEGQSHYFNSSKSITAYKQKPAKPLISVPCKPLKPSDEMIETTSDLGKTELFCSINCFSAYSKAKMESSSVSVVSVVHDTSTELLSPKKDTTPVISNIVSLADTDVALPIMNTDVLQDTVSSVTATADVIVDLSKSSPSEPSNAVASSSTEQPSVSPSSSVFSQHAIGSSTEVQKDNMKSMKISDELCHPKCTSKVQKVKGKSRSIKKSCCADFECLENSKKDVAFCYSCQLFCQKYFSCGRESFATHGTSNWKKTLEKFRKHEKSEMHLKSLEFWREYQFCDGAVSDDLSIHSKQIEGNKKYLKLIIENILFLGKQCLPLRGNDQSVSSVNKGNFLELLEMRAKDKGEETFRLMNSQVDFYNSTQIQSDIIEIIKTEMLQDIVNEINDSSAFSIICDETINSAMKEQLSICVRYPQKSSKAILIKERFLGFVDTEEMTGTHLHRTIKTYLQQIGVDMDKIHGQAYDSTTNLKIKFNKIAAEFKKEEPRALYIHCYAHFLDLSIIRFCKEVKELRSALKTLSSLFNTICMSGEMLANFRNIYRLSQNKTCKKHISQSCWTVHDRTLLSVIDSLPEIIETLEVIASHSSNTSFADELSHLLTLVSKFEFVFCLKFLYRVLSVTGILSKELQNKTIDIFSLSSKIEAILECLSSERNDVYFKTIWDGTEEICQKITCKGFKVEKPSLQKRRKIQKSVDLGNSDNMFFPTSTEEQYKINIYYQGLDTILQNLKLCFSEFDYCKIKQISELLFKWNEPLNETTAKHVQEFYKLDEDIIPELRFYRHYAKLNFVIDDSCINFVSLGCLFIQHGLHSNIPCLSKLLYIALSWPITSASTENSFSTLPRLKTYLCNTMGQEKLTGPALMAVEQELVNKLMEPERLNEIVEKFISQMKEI
Procedure, shortened: as §1

[17] = biological target: ZMYM3 (UniProt Q14202)
Procedure, shortened: as §1

[18] = biological target: ZNF143 (UniProt P52747)
Sequence of ZNF143 (P52747 whole entry, looked up): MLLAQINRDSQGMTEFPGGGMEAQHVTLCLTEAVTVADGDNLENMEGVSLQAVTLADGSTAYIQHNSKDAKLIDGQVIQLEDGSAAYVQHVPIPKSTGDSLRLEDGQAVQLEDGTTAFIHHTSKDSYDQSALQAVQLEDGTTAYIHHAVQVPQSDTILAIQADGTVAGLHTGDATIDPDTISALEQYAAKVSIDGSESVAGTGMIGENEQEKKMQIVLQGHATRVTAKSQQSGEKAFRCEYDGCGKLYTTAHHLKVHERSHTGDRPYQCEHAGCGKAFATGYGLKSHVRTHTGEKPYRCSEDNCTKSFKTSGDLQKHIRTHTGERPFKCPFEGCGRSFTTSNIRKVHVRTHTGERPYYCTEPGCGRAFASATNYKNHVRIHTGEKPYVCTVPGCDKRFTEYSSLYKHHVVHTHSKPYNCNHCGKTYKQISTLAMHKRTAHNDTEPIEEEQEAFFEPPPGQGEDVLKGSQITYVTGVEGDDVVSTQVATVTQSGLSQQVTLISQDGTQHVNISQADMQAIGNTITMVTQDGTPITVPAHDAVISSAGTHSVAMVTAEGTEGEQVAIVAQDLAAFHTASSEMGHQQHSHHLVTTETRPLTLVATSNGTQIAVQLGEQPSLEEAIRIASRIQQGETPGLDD
Procedure, shortened: as §1

[19] = biological target: ZDHHC6 (UniProt Q9H6R6)
Procedure, shortened: as §1

SMILES	log2 fold change [1]	log2 fold change [2]	log2 fold change [3]	log2 fold change [4]	log2 fold change [5]	log2 fold change [6]	log2 fold change [7]	log2 fold change [8]	log2 fold change [9]	log2 fold change [10]	log2 fold change [11]	log2 fold change [12]	log2 fold change [13]	log2 fold change [14]	log2 fold change [15]	log2 fold change [16]	log2 fold change [17]	log2 fold change [18]	log2 fold change [19]
Cc1nc(Nc2n[nH]c3c2CN(C(=O)N[C@H](CN(C)C)c2ccccc2)C3(C)C)c2sccc2n1	0.081	-0.103	0.159	-0.012	-0.02	-0.037	0.046	0.013	-0.149	-0.141	0.038	0.028	-0.059	-0.034	0.07	-0.063	-0.01	-0.047	
O=C(Nc1nc2ccccc2n1CCN1CCOCC1)c1cccc([N+](=O)[O-])c1 [IRAK-1-4 Inhibitor I]	-0.098	-0.017	-0.085	-0.008	-0.044	-0.043	0	-0.049	0.02	0.025	0.057	0.032	-0.134	0.021	0.11	0.006	0.057	0.108	
CC(C)(C)Cn1c(N)nc2ccc(-c3[nH]c(C(C)(C)C)nc3-c3ccc(F)cc3)nc21 [ralimetinib]	0.047	0.035	0.017	-0.099	-0.187	-0.001	-0.033		-0.075	0.089	0.024	-0.048	-0.033	0.152	-0.024	0.078	-0.07	0.112	
Cc1cc(Nc2cc(N3CCN(C)CC3)nc(Sc3ccc(NC(=O)C4CC4)cc3)n2)n[nH]1 [tozasertib]	0.058	0.047	0.04	-0.02	0.006	-0.057	-0.04	-0.041	0.022	0.008	-0.076	-0.084	0.01	0.009	-0.039	-0.043	-0.033	0.057	
NC1(Cc2ccc(Cl)cc2)CCN(c2ncnc3[nH]ccc23)CC1	-0.01	0.019	-0.1	0.022	0.059	0.071	0	0.063	-0.149	0.043	0.119	0.038	-0.042	0.071	0.058	0.052	0.117	0.085	
CC1=C(C(=O)Nc2cc3cn[nH]c3cc2F)C(c2ccc(C(F)(F)F)cc2)CC(=O)N1 (stereo not given)	-0.072	0.057	0.012	-0.013	0.047	0.022	0.114	-0.083	-0.076	-0.112	0.058	-0.013	0.058	0.041	0.026	0.088	0.062	0.033	
Cc1ccc(C(=O)N(CCCN)[C@@H](c2nc3cc(Cl)ccc3c(=O)n2Cc2ccccc2)C(C)C)cc1 [ispinesib]	-0.016	-0.027	-0.353	0.023	-0.076	-0.035	0.126		0.05	0.153	-0.07	-0.082	-0.227	0.236	0.042	-0.122	-0.013	-0.038	
Cc1cccc(-c2[nH]c(C(C)(C)C)nc2-c2ccc3nccnc3c2)n1	-0.176	0.119	-0.133	-0.095	-0.007	-0.013	0.335	-0.03	0.031	-0.248	0.007	-0.088	-0.069	0.032	0.088	0.042	-0.038	0.021	
C[C@@H](Oc1cc(-c2cnn(C3CCNCC3)c2)cnc1N)c1c(Cl)ccc(F)c1Cl [crizotinib]	0.089	-0.109	0.032	-0.064	0.017	0.075	-0.131	-0.187	-0.141	0.084	-0.085	-0.041	0	0.107	0.098	-0.017	0.04	-0.06	
COC(=O)N[C@@H](C)CNc1nccc(-c2cn(C(C)C)nc2-c2cc(Cl)cc(NS(C)(=O)=O)c2F)n1 [encorafenib]	-0.01	0.05	0.002	-0.015	-0.058	-0.028	-0.043			0.01	-0.047	-0.019	0.038	-0.026	0.106	0.082	-0.032	0.014	0.006
O=C(CCCCCCC(=O)Nc1ccccc1)NO [vorinostat]	-0.039	0.04	-0.065	-0.079	-0.021	-0.02	0.006			0.055	-0.047	0.04	0.013	-0.053	-0.019	-0.02	0.073	0.037	-0.108
CN1CCc2c(c3ccccc3n2Cc2ccc(C(=O)NO)cc2)C1 [Tubastatin A]	-0.034	0.07	0.103	-0.012	0.02	0.051	-0.003	0.058	0.181	0.048	0.285 (active)	0.144	0.077	-0.025	0.057	0.071	-0.028	-0.031	
COc1cc2ncnc(Nc3ccc(F)c(Cl)c3)c2cc1OCCCN1CCOCC1 [gefitinib]	0.021	0.004	-0.062	0.04	-0.067	0.031	0.062	0.023	-0.086	-0.031	-0.006	-0.005	0.02	0.065	-0.021	0.014	0.034	-0.098	
Cc1ccc2c(=O)c3ccccc3n(CCCN)c2c1C	-0.277	-0.091	-0.187	0.037	0.028	0.08	0.005	0.02	-0.476 (active)	-0.017	-0.095	0	-0.432 (active)	0.079	-0.04	0.024	-0.058	-0.043	
Cn1cc(-c2ccc3nnc(C(F)(F)c4ccc5ncccc5c4)n3n2)cn1	-0.056	0.038	-0.081	-0.029	0.048	-0.009	0.091		-0.135	-0.024	-0.036	-0.009	-0.073	-0.03	-0.051	0.05	-0.246 (active)	0.041	
